The panel holds about 83,000 compounds, 20% with a hit somewhere; the sample as a whole holds those more often.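 Cells were grown in 96-well plates and exposed to the test compound at a single concentration for 48 hours; results are reported as percent growth, with values below 10 considered active.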 A number with no mark means an inactive call. Calls of active or inactive are those of the source.
Columns and labels:
Experiment in all cases: NCI-60 one-dose screen, 48 h (100 = growth as untreated, 0 = no growth, -100 = all killed)
Details in all cases: 10 µM
SR leukemia = tested on: SR leukemia
OVCAR-8 ovarian = tested on: OVCAR-8 ovarian
OVCAR-5 ovarian = tested on: OVCAR-5 ovarian
OVCAR-4 ovarian = tested on: OVCAR-4 ovarian
SK-OV-3 ovarian = tested on: SK-OV-3 ovarian
IGROV1 ovarian = tested on: IGROV1 ovarian
OVCAR-3 ovarian = tested on: OVCAR-3 ovarian
HS 578T breast = tested on: HS 578T breast
NCI/ADR-RES ovarian = tested on: NCI/ADR-RES ovarian
T-47D breast = tested on: T-47D breast
BT-549 breast = tested on: BT-549 breast
MDA-MB-435 melanoma = tested on: MDA-MB-435 melanoma
SW-620 colon = tested on: SW-620 colon
MCF7 breast = tested on: MCF7 breast
HCT-116 colon = tested on: HCT-116 colon
HCC-2998 colon = tested on: HCC-2998 colon
RPMI-8226 leukemia = tested on: RPMI-8226 leukemia
KM12 colon = tested on: KM12 colon

Compound | growth (SR leukemia) | growth (OVCAR-8 ovarian) | growth (OVCAR-5 ovarian) | growth (OVCAR-4 ovarian) | growth (SK-OV-3 ovarian) | growth (IGROV1 ovarian) | growth (OVCAR-3 ovarian) | growth (HS 578T breast) | growth (NCI/ADR-RES ovarian) | growth (T-47D breast) | growth (BT-549 breast) | growth (MDA-MB-435 melanoma) | growth (SW-620 colon) | growth (MCF7 breast) | growth (HCT-116 colon) | growth (HCC-2998 colon) | growth (RPMI-8226 leukemia) [%] | growth (KM12 colon)
COc1ccc(-c2[nH]ncc2-c2cc(OC)c(OC)c(OC)c2)cc1 | 0.125% (active) | 9.19% (active) | 20.7% | 26.8% | -0.205% (active) | 28.8% | -17.5% (active) | 16.1% | 14.5% | 58.1% | -6.65% (active) | -48% (active) | 23.6% | 6.61% (active) | 2.61% (active) | -3.98% (active) | – | –
Cc1ccc(NC(=O)/C=N/O)cc1C | 87% | 98.6% | – | 85.2% | 81.3% | 117% | 87% | 95.7% | 112% | 76.4% | 91.6% | 96.5% | 100% | 61.5% | – | 116% | 96.6 | 104%
O=C(OCC1OC(n2cc(C(F)(F)F)c(=O)[nH]c2=O)CC1OC(=O)c1ccc([N+](=O)[O-])cc1)c1ccc([N+](=O)[O-])cc1 (centres undefined) | 60.4% | 66.8% | – | 88.2% | 63.1% | 82.3% | 74.1% | 88.5% | 88.7% | 74.4% | 60.1% | 50.6% | 65.6% | 33.6% | 72.7% | 51.5% | 71.9 | 72.2%
CCN(CCCNC(=O)Cc1cc(=O)oc2cc(N(C)C)ccc12)CCNc1ccnc2cc(Cl)ccc12 | 1.46% (active) | 83.9% | – | 81.7% | 116% | – | 106% | 98.3% | 109% | 123% | – | 46.7% | 74.9% | 66% | 53.3% | 79.5% | 54.7 | 92.7%
Cc1ncc([N+](=O)[O-])n1CCOc1ccc(C(=O)/C=C/c2ccc(C(F)(F)F)cc2)cc1 | -13.2% (active) | 51.8% | 90% | 100% | 79.4% | 80.4% | 51.3% | 66.9% | 65.9% | 51.6% | 68.1% | 83.1% | 15.4% | 12.7% | -59% (active) | 95.9% | – | 14.5%
Cc1ccc([P+](Cc2ccc([N+](=O)[O-])cc2)(c2ccc(C)cc2)c2ccc(C)cc2)cc1 | 3.65% (active) | 40.3% | 72.9% | 31.1% | 74.7% | – | 25.7% | 86.9% | 100% | 7.03% (active) | 17.2% | 6.06% (active) | 45.2% | 29.7% | 22% | 31.3% | – | 16%
CCOC(=O)Nc1ccc2c(c1)C(=O)N(CC)c1ccccc1O2 | 8.37% (active) | 7.22% (active) | 74% | 43.7% | 23.2% | 32.1% | -7.48% (active) | 46% | 8.14% (active) | 73.4% | 26.2% | -17.1% (active) | 32.7% | 14.2% | 9.54% (active) | 18.2% | – | 14.7%
COC(=O)CCCCCCCCC(C)c1ccc(C(C)=O)cc1 (centres undefined) | 94.2% | 104% | – | 120% | 102% | 110% | 108% | 93.9% | 103% | 94.4% | 130% | 97.1% | 103% | 118% | 110% | 99.6% | – | 103%
CCOC(=O)c1sc(Nc2ncccn2)nc1-c1ccccn1 | 62.7% | 85.7% | 93.1% | 42% | 76.4% | 87.4% | 82.3% | 105% | 68.6% | 41.8% | 89.2% | 103% | 95.6% | 7.18% (active) | 74.2% | 80.7% | – | 83%
CCCCCc1cc[n+](CC(=O)c2ccc(Cl)cc2)cc1 | 86% | 98.8% | 71.4% | 96.3% | 99.1% | 86.5% | 59.8% | 95.9% | 99.7% | 90.6% | 86.6% | 86.7% | 83.2% | 89.7% | 59% | 91% | – | 73.4%
COc1ccc2oc(=O)cc(C3c4ccc([nH]4)C(c4cc(=O)oc5ccc(OC)cc45)c4ccc([nH]4)C(c4cc(=O)oc5ccc(OC)cc45)c4ccc([nH]4)C(c4cc(=O)oc5ccc(OC)cc45)c4ccc3[nH]4)c2c1 (centres undefined) | -15.9% (active) | -10.9% (active) | 3.08% (active) | 0.347% (active) | 0.72% (active) | 19.7% | -85.2% (active) | 8.18% (active) | 5.87% (active) | -28.7% (active) | -73.8% (active) | 1.62% (active) | -64.1% (active) | -29.7% (active) | -70.4% (active) | 30.5% | – | 1.11% (active)
CCN1CCN(c2nc(NNC(=O)c3cccc(OC)c3)nc(N3CCN(C(c4ccccc4)c4ccccc4)CC3)n2)CC1 | -11.8% (active) | 65% | – | 62.4% | 76.1% | 58.5% | 72.6% | 64.3% | 76.2% | 47.9% | 63.3% | 19.5% | 69.5% | 12.8% | 26.7% | -16.4% (active) | – | 25.7%
CCCCCCCC/C=C/CCCCCCCCC1=NCCN1CCO | -8.86% (active) | 74.9% | 95.2% | 81.7% | 97.8% | 63.8% | 83.1% | 81% | 81.1% | 79.7% | 83.1% | 68.9% | 40% | 71.2% | 7.94% (active) | 97.8% | – | 62.5%
Cn1cnc([N+](=O)[O-])c1Sc1nnc(-c2ccccc2)c(-c2ccccc2)n1 | – | 102% | 93.6% | 73.9% | 120% | 72% | 51.3% | 106% | 82.3% | 9.12% (active) | – | 42.1% | 48% | 61.9% | 32.8% | 96.8% | 43.8 | 92.5%
O=S(=O)(NC1c2ccccc2Oc2ccccc21)c1cc(Cl)ccc1Cl | 66.8% | 93.5% | 109% | 80.9% | 98.1% | 95.5% | 98.7% | 102% | 93.5% | 74.1% | 91.1% | 105% | 87.5% | 91.9% | 90.4% | 99.1% | – | 102%
CC(=O)c1ccc(NCn2nc(-c3ccc(Cl)cc3)oc2=S)cc1 | 85.1% | 105% | 85.2% | 113% | 94.4% | – | 108% | 96.2% | 101% | 80% | 99.1% | 105% | 104% | 95.7% | 93.3% | 99.7% | – | –
COc1ccc(-c2ccc(-c3ccc(C(=N)N)c(F)c3)s2)cc1 | -21.2% (active) | -48.7% (active) | -91.7% (active) | -67.9% (active) | -93.8% (active) | -62.7% (active) | -96% (active) | -54.3% (active) | -51.3% (active) | -64% (active) | -91.7% (active) | -79.5% (active) | -91% (active) | -70.6% (active) | -82.6% (active) | -83.9% (active) | – | -94.9% (active)

From PubChem BioAssay (NCI)
